Source: PubChem BioAssay AID1159580 (chemical genetic matrix, 2015)
Among all 5,500 compounds or so, about 2,000 (36%) were called active. Inconclusive results (about 18%) are left out. Cut-off read from the data, not from the text of the source: active = normalized growth mostly below about 0.91 (no sharp cut-off); inconclusive = no clear call, values can overlap the other calls; inactive = mostly above about 0.92. Some of the results follow.

Experiment: chemical genetic growth profiling, strain panel (AID 1159580);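 note: tested at 20 µM; growth read once vehicle control cultures reached saturation at 30 °C; 1 = growth at the plate median or of vehicle wells; lower values mean less growth of the strain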
Details: S. cerevisiae deletion strains, growth OD

Measured: normalized growth

Brc1ccc2[nH]c3c(c2c1)CCC3
inactive: locus YAR019C, strain CDC15, hits give low values 0.954 | locus YBL105C, strain PKC1, hits give low values 0.955 | locus YBR135W, strain CKS1, hits give low values 0.934 | locus YBR136W, strain MEC1, hits give low values 0.945 | locus YBR160W, strain CDC28, hits give low values 0.949 | locus YDL017W, strain CDC7, hits give low values 0.962 | locus YDL028C, strain MPS1, hits give low values 0.937 | locus YDL101C, strain DUN1, hits give low values 0.966 | locus YDL108W, strain KIN28, hits give low values 0.932 | locus YDL132W, strain cdc53, hits give low values 0.962 | locus YDR052C, strain DBF4, hits give low values 0.975 | locus YDR054C, strain cdc34, hits give low values 0.97 | locus YDR226W, strain ADK1, hits give low values 0.96 | locus YDR477W, strain SNF1, hits give low values 0.712 | locus YFL009W, strain cdc4, hits give low values 0.946 | locus YFL029C, strain CAK1, hits give low values 0.942 | locus YFR003C, strain YPI1, hits give low values 0.952 | locus YFR028C, strain CDC14, hits give low values 0.969 | locus YGR040W, strain KSS1, hits give low values 0.716 | locus YGR092W, strain DBF2, hits give low values 0.621 | locus YHR205W, strain SCH9, hits give low values 0.666 | locus YIL147C, strain SLN1, hits give low values 0.947 | locus YJL128C, strain PBS2, hits give low values 0.915 | locus YJL157C, strain FAR1, hits give low values 0.74 | locus YJR016C, strain ILV3, hits give low values 0.946 | locus YJR066W, strain TOR1 (second series), hits give low values 0.67 | locus YJR066W, strain TOR1, hits give low values 0.541 | locus YKL101W, strain HSL1, hits give low values 0.747 | locus YKL193C, strain SDS22, hits give low values 0.937 | locus YKL203C, strain TOR2, hits give low values 0.762 | locus YLR133W, strain CKI1, hits give low values 0.805 | locus YLR403W, strain SFP1, hits give low values 0.757 | locus YMR001C, strain CDC5, hits give low values 0.94 | locus YMR205C, strain PFK2 (second series), hits give low values 0.784 | locus YMR277W, strain FCP1, hits give low values 0.948 | locus YNL006W, strain LST8, hits give low values 0.938 | locus YNL020C, strain ARK1, hits give low values 0.795 | locus YNL161W, strain CBK1, hits give low values 0.942 | locus YNL207W, strain RIO2, hits give low values 0.926 | locus YNL222W, strain SSU72, hits give low values 0.936 | locus YNL307C, strain MCK1 (second series), hits give low values 0.695 | locus YOL078W, strain AVO1, hits give low values 0.942 | locus YOR061W, strain CKA2, hits give low values 0.76 | locus YOR119C, strain RIO1, hits give low values 0.729 | locus YOR329C, strain SCD5, hits give low values 0.948 | locus YPL209C, strain IPL1, hits give low values 0.938 | locus YPR025C, strain CCL1, hits give low values 0.94 | locus YPR106W, strain ISR1, hits give low values 0.94 | locus YPR111W, strain DBF20, hits give low values 0.945 | strain NNK1, hits give low values 0.926 | strain TSCII, hits give low values 0.931
active: locus YDL214C, strain PRR2, hits give low values 0.69 | locus YER123W, strain YCK3, hits give low values 0.609 | locus YER133W, strain GLC7, hits give low values 0.668 | locus YFR019W, strain FAB1, hits give low values 0.759 | locus YGR052W, strain FMP48, hits give low values 0.595 | locus YHR030C, strain SLT2, hits give low values 0.344 | locus YHR079C, strain IRE1, hits give low values 0.151 | locus YHR082C, strain KSP1, hits give low values 0.587 | locus YJL095W, strain BCK1, hits give low values 0.467 | locus YKL048C, strain ELM1, hits give low values 0.769 | locus YKL067W, strain YNK1, hits give low values 0.723 | locus YLR113W, strain HOG1, hits give low values 0.44 | locus YML070W, strain DAK1, hits give low values 0.651 | locus YNL183C, strain NPR1, hits give low values 0.519 | locus YOL136C, strain PFK27, hits give low values 0.625 | locus YOR231W, strain MKK1, hits give low values 0.56 | locus YPL031C, strain PHO85, hits give low values 0.647 | locus YPL153C, strain RAD53, hits give low values 0.653 | locus YPL204W, strain HRR25, hits give low values 0.642 | locus YPL256C, strain CLN2, hits give low values 0.472
